A short description of assay [1]: yeast TOR pathway RPL19A-GFP modulators, primary screen, cell-based, S. cerevisiae, multiplex flow cytometry (AID 1862; in the data active means percent of DMSO control GFP below about 86%;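 further: lower values mimic rapamycin by blocking the RPL19A rise seen in DMSO cells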). Conditions: S. cerevisiae RPL19A-GFP strain, flow cytometry fluorescence, 3 h; at 10 µM; stronger effect = lower value.
Assay [2] can be described thus: modulators of MEP2-GFP levels in yeast, primary screen, S. cerevisiae, multiplex flow cytometry (AID 1867;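 active means GFP response, as percent of the DMSO control, above the screen-wide mean plus 3 SD, about 139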;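 further: median GFP channel fluorescence of barcode-gated MEP2-GFP cells measured by flow cytometry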). To be noted: S. cerevisiae MEP2-GFP strain, 3 h, at 10 µM, stronger effect = higher value, 100% means same as DMSO wells.
The nature of assay [3]: modulators of CIT2-GFP expression in yeast, primary screen, S. cerevisiae, GFP fusion, multiplex flow cytometry (AID 1870;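 active means percent response above a set limit, the screen-wide mean plus 3 SD, cut at about 130% in these data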;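 further: barcoded CIT2-GFP strain pooled with four other GFP strains with rapamycin as positive control; median GFP fluorescence per well over plate mean of DMSO wells so 100% = DMSO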). Conditions: 3 h, at 10 µM, stronger effect = higher value. (In flow cytometry, cells or beads pass a laser one at a time.)
The nature of assay [4]: modulators of LAP4-GFP expression in yeast, primary screen, S. cerevisiae, multiplex flow cytometry (AID 1873;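 active means GFP signal, as percent of the solvent control, above the screen mean plus 3 SD, about 149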). Conditions: 3 h, at 10 µM, stronger effect = higher value.
A short description of assay [5]: modulators of AGP1-GFP expression in yeast TOR pathway, primary screen, cell-based, multiplex flow cytometry, S. cerevisiae (AID 1887;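 active means GFP signal above the screen-wide mean plus 3 SD, that is over about 124.5% of the solvent control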;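 further: AGP1-GFP fusion strain of S. cerevisiae within a five-strain barcoded multiplex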). To be noted: 3 h, at 10 µM, stronger effect = higher value.
Assay [6] can be described thus: inhibitors of CD8+ T cell-vesicle binding, pilot screen, LFA-1/ICAM-1 modulator project, MLPCN validation set, flow cytometry (AID 2523;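 active means response below a set limit, under 55% cells CD8-positive and vesicle-bound, and CD8 cells' 90th-percentile brightness under 279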;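 on vesicle binding response: mean PE anti-B7-1 fluorescence of CD8+ cells relative to row control; 100% = QL9-loaded vesicles with DMSO vehicle in the same plate row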). Conditions: 2C mouse CD8+ T cells, at 7 µM, stronger effect = lower value; double positive events: measured here: CD8+/vesicle+ event percentage.
Assay [7] has as its target Integrin beta-1 (Homo sapiens) + Integrin alpha-4 (Homo sapiens) (UniProt P13612+P05556). Description: inhibition of HUTS-21 binding to VLA-4, pilot screen, VLA-4 allosteric modulator project, U937 cells, HUTS-21 mAb, flow cytometry, validation set (AID 2674;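 active means inhibition above 50%, about 3 SD of the validation set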;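 further: antibody binding induced by the VLA-4 ligand LDV present at three times its Kd; 0% = LDV ligand with antibody and no compound and 100% = antibody without LDV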). Conditions: HUTS-21 LIBS mAb binding, at 6.7 µM, stronger effect = higher value, binding induced by LDV ligand.
Assay [8] can be described thus: superoxide lowering in aged yeast cells, pilot screen, validation compound set (AID 2706;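 active means superoxide response below 65% of plate, a cut near 3 SD across the whole screen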;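 further: yeast exposed to compound for one week at 30 degrees C before staining; 100% = mean of all compound wells on the same plate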). To be noted: S. cerevisiae aging, superoxide DHE fluorescence; at 10 µM; stronger effect = lower value.
For assay [9], the target named is Beta-adrenergic receptor kinase 1 (Homo sapiens) (UniProt P25098). Description: GRK2 binders displacing RNA aptamer, biochemical, validation, human GRK2, bead flow cytometry (AID 488806;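 active means aptamer binding inhibition above 30%, about 3 SD of noise from non-fluorescent compounds; inactive means inhibition at or below 30%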). To be noted: bead-bound GRK2, FAM-aptamer displacement, at 10 µM, stronger effect = higher value.
Assay [10] concerns the target Beta-2 adrenergic receptor (Homo sapiens) (UniProt P07550). As to the kind of experiment: beta2AR agonists driving receptor internalization, pilot screen, cell-based, FAP fluorogen, flow cytometry, validation set (AID 504459;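 active means percent response above 42, roughly 3 SD of non-fluorescent test compounds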;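 further: agonist-driven loss of surface beta2AR via internalization measured by FAP dye flow cytometry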). To be noted: Am2.2-beta2AR cells, FAP surface receptor flow cytometry; at 10 µM; stronger effect = higher value.
In assay [11] the target is AP-2 complex subunit beta (Homo sapiens) (UniProt P63010). As to the kind of experiment: inhibitors of arrestin peptide binding to AP2, pilot screen, biochemical, validation set, GST-AP2 beads, flow cytometry (AID 504541;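 active means inhibition above 54%, about 3 SD of non-fluorescent compounds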;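 further: AP2 carries R879A mutation and is captured from E. coli lysate; bead-bound FITC arrestin peptide fluorescence measuring arrestin peptide binding to AP2; 0% = DMSO wells and 100% = excess unlabeled arrestin peptide control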). To be noted: FITC arrestin peptide, at 10 µM, stronger effect = higher value, AP2 beta2 appendage fragment, R879A mutant.
Assay [12] is described as follows: yeast V-ATPase proton transport modulators, S. cerevisiae, pHLuorin, HTS validation (AID 504600; in the data active means response above about 15%;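 further: plate controls were DMSO for no effect and reference compound for full effect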). To be noted: S. cerevisiae pHLuorin cytosolic pH, at 10 µM, stronger effect = higher value.
Assay [13] deals with anti-desmoglein-3 scFv antibody binding to human DSG3. Description: inhibitors of anti-DSG3 scFv binding to DSG3, pilot screen, biochemical, validation compound set, bead-based, flow cytometry (AID 588368;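 active means binding below the plate cutoff, the plate median minus 3 SD, with a reading above zero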;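 further: signal is the median channel fluorescence of bead-bound GFP antibody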). Conditions: Protein G beads, DSG3-Fc, scFv-GFP binding, at 10 µM, stronger effect = lower value.
A short description of assay [14]: inhibitors of fungal efflux pumps CDR1, CDR2, MDR1, pilot screen, validation compound set, multiplex, phenotypic (AID 588506;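 active means efflux inhibition above 0.42, the validation set average plus 4 SD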;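 further: Nile Red retained in cells so higher fluorescence means more efflux inhibition; 0 = negative control wells and 1 = enniatin B 25 µM full block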). To be noted: S. cerevisiae pump-expressing triplex, Nile Red efflux flow cytometry; at 10 µM; stronger effect = higher value; the pumps come from Candida albicans.
Assay [15] deals with ATP-binding cassette sub-family B member 6 (Homo sapiens) (UniProt Q9NP58). As to the kind of experiment: ABCB6 transporter inhibitors, pilot screen, K562-ABCB6 cells, flow cytometry, validation set (AID 588550).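 Further: 0% = DMSO wells and 100% = benzethonium chloride 70 µM positive control.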 Conditions: K562-ABCB6 porphyrin accumulation, 1 h, at 10 µM, stronger effect = higher value.
The nature of assay [16]: promoters of myeloid differentiation in arrested cells, primary screen, cell-based, GFP/MAC1 double positive, flow cytometry, validation set (AID 588685;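 active means differentiation response of at least 50%, scaled between solvent and reference control, from cells with both markers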;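 further: compound exposure lasts four days before antibody staining and flow analysis; 0% = DMSO wells and 100% = 5 µM fulvestrant positive control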). To be noted: ER-HoxA9 marrow cells, stronger effect = higher value, normalized: vehicle 0, fulvestrant 100.

Inconclusive results are not listed. Active and inactive are the calls of the source.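 How the source made its calls, unless noted: active means inhibition above the screen-wide mean plus 3 SD, about 51%; inactive means the rest.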

Here are results for five molecules from PubChem BioAssay.

Chain of Integrin beta-1 (Homo sapiens) + Integrin alpha-4 (Homo sapiens) (P05556 whole entry, looked up): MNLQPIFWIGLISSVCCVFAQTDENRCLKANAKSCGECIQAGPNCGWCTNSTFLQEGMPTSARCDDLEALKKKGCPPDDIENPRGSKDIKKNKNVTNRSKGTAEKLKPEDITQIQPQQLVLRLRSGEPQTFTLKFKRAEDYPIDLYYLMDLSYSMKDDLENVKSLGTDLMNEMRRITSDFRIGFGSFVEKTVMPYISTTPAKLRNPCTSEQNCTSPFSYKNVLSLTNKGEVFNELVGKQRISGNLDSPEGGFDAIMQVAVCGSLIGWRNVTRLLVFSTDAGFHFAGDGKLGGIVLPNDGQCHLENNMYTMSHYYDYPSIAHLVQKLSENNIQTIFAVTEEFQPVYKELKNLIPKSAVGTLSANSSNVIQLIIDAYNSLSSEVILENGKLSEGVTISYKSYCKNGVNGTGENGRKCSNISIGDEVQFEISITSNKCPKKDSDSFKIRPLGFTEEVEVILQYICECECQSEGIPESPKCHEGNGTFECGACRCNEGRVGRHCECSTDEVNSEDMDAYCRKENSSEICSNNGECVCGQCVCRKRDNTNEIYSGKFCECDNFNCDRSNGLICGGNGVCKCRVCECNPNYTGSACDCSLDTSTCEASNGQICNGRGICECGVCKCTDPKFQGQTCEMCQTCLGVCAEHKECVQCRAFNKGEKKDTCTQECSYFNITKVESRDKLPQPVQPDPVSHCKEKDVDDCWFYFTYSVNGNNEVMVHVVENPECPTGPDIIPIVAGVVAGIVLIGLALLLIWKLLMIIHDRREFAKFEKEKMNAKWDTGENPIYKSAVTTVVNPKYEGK
Chain of Integrin beta-1 (Homo sapiens) + Integrin alpha-4 (Homo sapiens) (P13612 whole entry, looked up): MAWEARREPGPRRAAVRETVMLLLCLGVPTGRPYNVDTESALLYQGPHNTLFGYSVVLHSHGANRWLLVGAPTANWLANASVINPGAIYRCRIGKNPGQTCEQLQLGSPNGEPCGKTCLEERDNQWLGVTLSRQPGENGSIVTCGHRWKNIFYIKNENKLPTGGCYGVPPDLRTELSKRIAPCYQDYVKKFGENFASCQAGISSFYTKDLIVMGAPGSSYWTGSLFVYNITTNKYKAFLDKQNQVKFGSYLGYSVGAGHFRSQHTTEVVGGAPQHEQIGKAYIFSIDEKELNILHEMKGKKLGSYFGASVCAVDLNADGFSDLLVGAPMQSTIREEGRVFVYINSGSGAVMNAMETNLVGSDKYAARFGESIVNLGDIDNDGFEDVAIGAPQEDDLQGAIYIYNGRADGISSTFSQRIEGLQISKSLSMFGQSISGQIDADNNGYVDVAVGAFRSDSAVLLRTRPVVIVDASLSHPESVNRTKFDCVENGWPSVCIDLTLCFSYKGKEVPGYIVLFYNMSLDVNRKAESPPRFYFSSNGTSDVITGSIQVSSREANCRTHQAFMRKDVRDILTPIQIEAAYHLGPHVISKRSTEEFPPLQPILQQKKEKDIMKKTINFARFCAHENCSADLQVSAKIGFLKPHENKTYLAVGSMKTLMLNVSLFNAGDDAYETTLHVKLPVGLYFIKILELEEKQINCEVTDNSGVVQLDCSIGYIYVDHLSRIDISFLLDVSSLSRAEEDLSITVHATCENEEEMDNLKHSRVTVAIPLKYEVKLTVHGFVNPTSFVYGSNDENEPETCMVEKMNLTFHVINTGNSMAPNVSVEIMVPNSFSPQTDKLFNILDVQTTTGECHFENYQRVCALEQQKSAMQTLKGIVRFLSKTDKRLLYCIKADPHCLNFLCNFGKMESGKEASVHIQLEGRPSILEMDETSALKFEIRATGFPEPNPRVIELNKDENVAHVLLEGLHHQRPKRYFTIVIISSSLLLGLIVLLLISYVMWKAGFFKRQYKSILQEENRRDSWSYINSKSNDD
Chain of Beta-adrenergic receptor kinase 1 (Homo sapiens) (P25098 whole entry, looked up): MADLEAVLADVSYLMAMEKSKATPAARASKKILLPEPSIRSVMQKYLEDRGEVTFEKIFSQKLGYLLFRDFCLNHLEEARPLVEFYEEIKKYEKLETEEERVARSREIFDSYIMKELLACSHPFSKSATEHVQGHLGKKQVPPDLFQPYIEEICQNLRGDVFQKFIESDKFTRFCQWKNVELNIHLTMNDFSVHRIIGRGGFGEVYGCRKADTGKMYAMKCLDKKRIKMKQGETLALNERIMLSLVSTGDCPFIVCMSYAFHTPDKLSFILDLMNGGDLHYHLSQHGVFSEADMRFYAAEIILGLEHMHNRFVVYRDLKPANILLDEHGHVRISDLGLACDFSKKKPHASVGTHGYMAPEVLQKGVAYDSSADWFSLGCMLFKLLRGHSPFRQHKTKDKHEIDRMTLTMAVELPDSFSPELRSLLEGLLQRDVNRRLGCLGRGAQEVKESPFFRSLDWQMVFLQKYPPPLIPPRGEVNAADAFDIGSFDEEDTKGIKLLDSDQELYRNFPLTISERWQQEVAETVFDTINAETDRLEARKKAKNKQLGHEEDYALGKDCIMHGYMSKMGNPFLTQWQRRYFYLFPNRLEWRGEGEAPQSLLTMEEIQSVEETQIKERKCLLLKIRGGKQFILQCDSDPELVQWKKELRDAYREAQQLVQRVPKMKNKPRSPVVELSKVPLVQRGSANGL
Chain of Beta-2 adrenergic receptor (Homo sapiens) (P07550 whole entry, looked up): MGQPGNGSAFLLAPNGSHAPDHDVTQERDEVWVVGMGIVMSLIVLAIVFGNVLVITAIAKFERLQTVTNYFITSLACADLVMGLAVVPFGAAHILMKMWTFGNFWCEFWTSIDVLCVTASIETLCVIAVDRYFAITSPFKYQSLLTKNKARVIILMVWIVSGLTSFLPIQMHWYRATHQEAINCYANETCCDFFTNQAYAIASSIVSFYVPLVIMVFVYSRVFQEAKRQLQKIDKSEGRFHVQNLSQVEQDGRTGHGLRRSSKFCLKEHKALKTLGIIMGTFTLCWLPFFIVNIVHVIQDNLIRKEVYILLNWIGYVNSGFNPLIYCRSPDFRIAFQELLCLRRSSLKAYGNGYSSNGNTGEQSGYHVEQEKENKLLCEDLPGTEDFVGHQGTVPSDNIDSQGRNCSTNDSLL
Chain of ATP-binding cassette sub-family B member 6 (Homo sapiens) (Q9NP58 whole entry, looked up): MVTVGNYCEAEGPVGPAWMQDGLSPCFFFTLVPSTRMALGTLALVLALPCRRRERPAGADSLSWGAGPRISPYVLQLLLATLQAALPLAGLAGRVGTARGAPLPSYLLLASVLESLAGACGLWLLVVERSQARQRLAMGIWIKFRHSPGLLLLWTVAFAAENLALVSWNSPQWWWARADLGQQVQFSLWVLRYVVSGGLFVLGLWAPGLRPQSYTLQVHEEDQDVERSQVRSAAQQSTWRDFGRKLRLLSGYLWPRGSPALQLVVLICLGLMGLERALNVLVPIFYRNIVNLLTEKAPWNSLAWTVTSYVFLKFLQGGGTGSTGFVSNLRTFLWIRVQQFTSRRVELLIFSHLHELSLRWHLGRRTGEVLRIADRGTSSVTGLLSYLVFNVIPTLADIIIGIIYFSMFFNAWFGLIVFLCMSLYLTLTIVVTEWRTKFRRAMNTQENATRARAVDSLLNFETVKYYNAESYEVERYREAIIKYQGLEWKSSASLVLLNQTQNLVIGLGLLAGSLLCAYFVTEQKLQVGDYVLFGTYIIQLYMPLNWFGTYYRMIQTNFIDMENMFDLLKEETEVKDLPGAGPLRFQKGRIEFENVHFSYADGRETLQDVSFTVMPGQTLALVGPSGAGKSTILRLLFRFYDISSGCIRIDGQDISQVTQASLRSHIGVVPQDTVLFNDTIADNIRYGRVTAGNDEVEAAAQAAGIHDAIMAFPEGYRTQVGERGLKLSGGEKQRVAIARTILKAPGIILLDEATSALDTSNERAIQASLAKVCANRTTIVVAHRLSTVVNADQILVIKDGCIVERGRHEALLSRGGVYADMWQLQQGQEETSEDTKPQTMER
Chain of AP-2 complex subunit beta (Homo sapiens) (P63010 whole entry, looked up, the tested form may be a part, one chain of several): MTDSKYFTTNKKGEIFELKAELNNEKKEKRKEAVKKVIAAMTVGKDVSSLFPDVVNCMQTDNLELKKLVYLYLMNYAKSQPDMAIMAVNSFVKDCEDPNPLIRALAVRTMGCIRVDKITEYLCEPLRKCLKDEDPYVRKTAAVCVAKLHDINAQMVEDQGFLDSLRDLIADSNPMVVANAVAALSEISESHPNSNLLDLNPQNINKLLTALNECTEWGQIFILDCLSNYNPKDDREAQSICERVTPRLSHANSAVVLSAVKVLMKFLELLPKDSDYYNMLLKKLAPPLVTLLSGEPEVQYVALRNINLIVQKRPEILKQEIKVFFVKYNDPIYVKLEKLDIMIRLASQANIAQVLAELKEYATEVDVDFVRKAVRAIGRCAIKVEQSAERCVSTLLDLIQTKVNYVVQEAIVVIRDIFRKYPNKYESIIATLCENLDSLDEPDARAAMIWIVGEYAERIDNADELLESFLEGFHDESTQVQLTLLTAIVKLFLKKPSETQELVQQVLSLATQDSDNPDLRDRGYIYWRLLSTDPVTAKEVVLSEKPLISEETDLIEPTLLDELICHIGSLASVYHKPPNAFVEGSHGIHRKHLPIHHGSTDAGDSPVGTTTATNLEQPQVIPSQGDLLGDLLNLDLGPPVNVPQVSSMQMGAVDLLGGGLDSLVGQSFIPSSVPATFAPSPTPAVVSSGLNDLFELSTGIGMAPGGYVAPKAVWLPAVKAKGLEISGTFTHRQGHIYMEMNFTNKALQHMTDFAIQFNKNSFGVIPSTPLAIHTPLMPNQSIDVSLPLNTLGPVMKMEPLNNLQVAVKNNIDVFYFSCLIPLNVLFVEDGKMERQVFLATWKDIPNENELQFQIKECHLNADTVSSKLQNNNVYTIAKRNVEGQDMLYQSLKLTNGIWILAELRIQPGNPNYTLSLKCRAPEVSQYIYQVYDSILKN

With `CCOc1ccc2nc(N/C(N)=N/S(C)(=O)=O)nc(C)c2c1`, the percent of DMSO control GFP in assay [1] is 90.6% (inactive). Moreover, the GFP response vs DMSO in assay [2] was 132% (inactive); in [4], 84.7% (inactive). Besides, the percent response of DMSO control in [3] was 107% (inactive). The GFP response, % of DMSO in [5] was 93.8% (inactive). This molecule had a double positive events in assay [6] of 67.9%. In addition, in [6], the vesicle binding response was 174% (inactive). In addition, the inhibition (in general, the drop in the measured response relative to a control, in per cent) in [7] is -3.24% (inactive); in assay [11], 35.3% (inactive); in assay [15], 0% (inactive). Further, in assay [8], the superoxide response (% of plate) is 98.7% (inactive). In addition, the aptamer binding inhibition in [9] was 3% (inactive). The response in [10] is -5.51% (inactive); in assay [12], -5.13% (inactive). Moreover, the binding (% of control) in assay [13] was 95% (inactive). Besides, in assay [14], the efflux inhibition (fraction of control) is 0.05 (inactive). Moreover, in [16], the differentiation response is 3.28% (inactive).

As for `COc1ccc(C2NCCC3(O)CCCCC23)c(OC)c1OC` (stereo not given), the percent of DMSO control GFP in assay [1] was 98.8% (inactive). Also, the figures for the GFP response vs DMSO in assay [2] and in assay [4] were 99.6% (inactive) and 107% (inactive), respectively. The percent response of DMSO control in [3] was 93.9% (inactive). Moreover, the GFP response, % of DMSO in assay [5] is 97.4% (inactive). The double positive events in [6] was 57.7%. Also, in assay [6], the vesicle binding response is 199% (inactive). Also, the inhibition in [7] is -11.3% (inactive); in [11] it was 10.4% (inactive); in [15], 6% (inactive). Moreover, the superoxide response (% of plate) in assay [8] is 105% (inactive). Besides, the aptamer binding inhibition in [9] was 1% (inactive). Further, the response in assay [10] was -8.95% (inactive); in assay [12], -2.26% (inactive). For the same molecule, the binding (% of control) in assay [13] was 102% (inactive). In assay [14], the efflux inhibition (fraction of control) is -0.06 (inactive). Moreover, the differentiation response in assay [16] is -18.4% (inactive).

Take `COC(=O)c1cc(COc2ccc3ccc(=O)oc3c2)c(C)o1`: in [1], the percent of DMSO control GFP was 105% (inactive). For the same molecule, the values for the GFP response vs DMSO in assay [2] and in [4] were 104% (inactive) and 109% (inactive), respectively. Also, the percent response of DMSO control in [3] is 101% (inactive). For the same molecule, the GFP response, % of DMSO in assay [5] is 92.4% (inactive). Moreover, the double positive events in assay [6] was 59.9%. Besides, the vesicle binding response in assay [6] was 120% (inactive). Moreover, the inhibition in assay [7] was -15.8% (inactive); in [11], -2.54% (inactive); in assay [15], 12% (inactive). In addition, the superoxide response (% of plate) in assay [8] is 108% (inactive). In [9], the aptamer binding inhibition is 1% (inactive). Besides, the response in assay [10] was 7.33% (inactive); in assay [12], -7.29% (inactive). Besides, the binding (% of control) in [13] was 102% (inactive). In assay [14], the efflux inhibition (fraction of control) was 0.29 (inactive). For the same molecule, the differentiation response in assay [16] was -7.5% (inactive).

For `Cc1ccc(C2CC(c3cccs3)=NN2C(=O)c2ccco2)o1` (stereo not given), the percent of DMSO control GFP in assay [1] is 92.6% (inactive). The GFP response vs DMSO in assay [2] is 87.6% (inactive); in assay [4], 82.8% (inactive). For the same molecule, in assay [3], the percent response of DMSO control was 89.3% (inactive). The GFP response, % of DMSO in assay [5] is 87% (inactive). The molecule further showed a double positive events in assay [6] of 62.2%. Besides, in [6], the vesicle binding response was 135% (inactive). Further, the inhibition was 2.93% (inactive) in assay [7], -17.3% (inactive) in assay [11] and -1% (inactive) in assay [15]. Besides, in assay [8], the superoxide response (% of plate) was 106% (inactive). For the same molecule, the aptamer binding inhibition in [9] is -1% (inactive). Also, the response was -25.7% (inactive) in assay [10] and -7.57% (inactive) in assay [12]. In assay [13], the binding (% of control) was 107% (inactive). The efflux inhibition (fraction of control) in assay [14] is 0.275 (inactive). Besides, in assay [16], the differentiation response is 1.28% (inactive).

As to `O=C(CC1SC(=O)NC1=O)Nc1ccc(Cl)cc1` (stereo not given), in [1], the percent of DMSO control GFP is 101% (inactive). Besides, the GFP response vs DMSO in assay [2] was 104% (inactive); in [4], 98% (inactive). For the same molecule, the percent response of DMSO control in [3] was 108% (inactive). The GFP response, % of DMSO in assay [5] was 108% (inactive). This molecule also showed a double positive events in assay [6] of 65.3%. Moreover, in assay [6], the vesicle binding response is 193% (inactive). For the same molecule, the inhibition is 6.95% (inactive) in [7], 1.72% (inactive) in assay [11] and -3% (inactive) in assay [15]. Moreover, the superoxide response (% of plate) in assay [8] is 116% (inactive). Moreover, in assay [9], the aptamer binding inhibition was -1% (inactive). The figures for the response in assay [10] and in [12] were 2.95% (inactive) and 1.59% (inactive), respectively. For the same molecule, the binding (% of control) in [13] was 100% (inactive). For the same molecule, the efflux inhibition (fraction of control) in [14] was -0.205 (inactive). The differentiation response in [16] is -16.3% (inactive).
